The text below walks through data of PubChem BioAssay.

In the first assay the target is Calmodulin-1 (Homo sapiens) (UniProt P0DP23). As to the kind of experiment: small molecules binding calmodulin-1 with EGTA – biochemical, small-molecule microarray, Cy5-labelled CALM1, profiling panel (AID 1111).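 Further: labelled calmodulin applied in Tris saline Tween buffer holding calcium plus EGTA and DTT.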 As to conditions: Cy5-CALM1 binding fluorescence, higher = more signal.
The compound `CC(C)OC(=O)CC(=O)CC(O)c1ccc(C#N)cc1` (configuration not stated) registered a composite z-score of -1.49.
On to `COC(=O)[C@@]1(Cc2ccc(OC)cc2)[C@H]2c3cc(C(=O)N(C)C)n(Cc4c(OC)[nH]cc(C)c4=O)c3C[C@H]2CN1C(=O)c1ccccc1`, for which the composite z-score came out at 0.352.
In turn, `O=C1C[C@@](C(=O)NC2CC2)(c2ccc([N+](=O)[O-])cc2)[C@@H](c2ccc(CO)cc2)N1CC12CC3CC(CC(C3)C1)C2` returned a composite z-score of 0.557.

The next assay has the same target. As to the kind of experiment: small molecules binding Ca-loaded calmodulin-1 – biochemical, small-molecule microarray, Cy5-labelled CALM1, plus calcium, artefact control for SMM control-protein annotation, profiling panel (AID 1112).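 Further: score merges spot fluorescence with signal to noise from triplicate slides.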 As to conditions: Cy5-CALM1 binding fluorescence, higher = more signal.
Turning to `COc1ccc([Si](C)(C)[C@@H]2[C@@H](CC(=O)N3CCC[C@H]3CO)O[C@]3(C(=O)N(C)c4c(Br)cc(C)cc43)[C@H]2C)cc1`, the composite z-score came out at 0.0431.
For `CN(C)CCCCCCNC(=O)[C@H]1C[C@H]2C(=O)N[C@@H](CCCCN)C(=O)N2[C@H]1c1ccc(O)cc1`, the composite z-score came to 1.14.
Still for that read-out and setting: the same measure for `COCC(=C=CC[C@H](O)c1ccc(OCCO)cc1)C[C@H](O)c1cc(Cl)cc(Cl)c1O`: -0.814.
Still for that read-out and setting: the same measure for `COc1cc(C(O)C2C=CC3C(=O)N(c4ccccc4)C(=O)C3N2Nc2ccc(C#N)cc2)cc(OC)c1OC` (configuration not stated): 1.19.
Still for that read-out and setting: the same measure for `N#Cc1ccc(NN2C(C(O)c3ccc([N+](=O)[O-])cc3)C=CC3C(=O)N(c4ccccc4)C(=O)C32)cc1` (configuration not stated): 0.235.
With `CC(=O)NCCCC[C@@H]1NC(=O)[C@@H]2C[C@H](C(=O)NCCCCCCNC(=O)CS)[C@H](c3ccc(O)cc3)N2C1=O`, the composite z-score came to 0.31.
`CCOC(=O)C[C@H]1[C@H](OC(=O)Cc2ccc3c(c2)OCO3)[C@@H](NC(=O)c2ccc(-c3ccccc3)cc2)c2cc(OCCCO)ccc2N1C(=O)c1ccccc1`: the composite z-score was -0.0305.
On the same count and under the same terms, the same measure for `O=C1O[C@@H](c2ccccc2)[C@@H](c2ccccc2)N2[C@@H](c3ccccc3OCCO)[C@]3(C(=O)Nc4ccc(C#CC5(O)CCCCCC5)cc43)[C@@H](C(=O)Nc3nc4ccccc4s3)[C@H]12`: 0.226.
The same measure, in the same setting: the same measure for `Cc1ccccc1C(O)C1C=CC2C(=O)N(C)C(=O)C2N1N1CCCCC1` (configuration not stated): 0.413; for `COCCOC(=O)N1C(=O)[C@@]2(c3ccccc31)[C@H](C(=O)Nc1nc3ccccc3s1)[C@H]1C(=O)O[C@H](c3ccccc3)[C@H](c3ccccc3)N1[C@@H]2c1ccc(OCCO)cc1`: 0.773.
Turning to `CC(C)C[C@@H]1NC(=O)[C@H]2C[C@@H](C(=O)NCCCCCNC(=O)CS)[C@@H](c3cccc(OCCO)c3)N2C1=O`, the composite z-score was -0.364.
The same measure, in the same setting: the same measure for `COc1ccc(C#Cc2ccc3c(c2)[C@]2(C(=O)N3)[C@H](c3ccc(O)cc3)N3[C@H](c4ccccc4)[C@H](c4ccccc4)OC(=O)[C@H]3[C@@H]2C(=O)NC[C@H](O)c2ccccc2)cc1`: 0.689; for `O=C1OCC=C[C@H]2OC34C=CCN(c5ccc(Cl)cc5)C(=O)[C@H]3N(CCCCCCO)C(=O)[C@@H]4[C@@H]12` (some centres not stated): 0.174.
Still for that read-out and setting: the same measure for `C=CCOC(=O)[C@H]1[C@@H]2C(=O)O[C@@H](c3ccccc3)[C@@H](c3ccccc3)N2[C@@H](c2ccc(OCCOC(=O)[C@@H]3C[C@@H]4C(=O)N5CCC[C@H]5C(=O)N4[C@@H]3c3ccc(O)cc3)cc2)[C@]12C(=O)Nc1ccccc12`: 0.0257; for `CCCC[C@H]1OB(O)C[C@H]2C1=C(C)C[C@H]1C(=O)N(Cc3ccccc3)C(=O)[C@H]12`: -0.326; for `CCCC[C@@H]1C[C@H]1[C@@H](NC(=O)c1ccc(-c2ccccc2)cc1)c1ccc(-c2ccccc2)cc1`: -0.836.
Turning to `COCC(=C=CC[C@@H](O)c1ccc(CO)o1)CCO`, the composite z-score is -0.662.
Take `Cc1ccc(S[C@]2(C(=O)NCc3ccccc3)CC(=O)N(Cc3ccccc3Cl)[C@@H]2c2ccc(CO)cc2I)cc1`: the composite z-score is 0.137.
Same read-out and setting: the same measure for `CC=CC(O)C1C=CC2C(=O)N(c3ccccc3)C(=O)C2N1Nc1ccc(C(C)C)cc1` (configuration not stated): 0.138.
With `COCCOC(=O)N1C(=O)[C@@]2(c3ccccc31)[C@H](C(=O)NC[C@H](O)c1ccccc1)[C@H]1C(=O)O[C@H](c3ccccc3)[C@H](c3ccccc3)N1[C@@H]2c1ccc(OCCO)cc1`, the composite z-score is -0.373.
With `[N-]=[N+]=NCc1ccccc1C[C@@]1(C(=O)NCC(O)CO)N=C(c2ccc(OCCCO)cc2)O[C@@H]1c1ccccc1CN=[N+]=[N-]` (some centres not stated), the composite z-score is 0.876.
Turning to `COc1ccc(C#Cc2ccc3c(c2)[C@]2(C(=O)N3)[C@H](C(=O)NC[C@H](O)c3ccccc3)[C@H]3C(=O)O[C@H](c4ccccc4)[C@H](c4ccccc4)N3[C@@H]2c2ccccc2OCCO)cc1`, the composite z-score is 0.243.
Still for that read-out and setting: the same measure for `COC(=O)[C@@]1(Cc2ccccc2)[C@H]2c3cc(C(=O)N(C)C)n(Cc4cc(C)n(C)n4)c3C[C@H]2CN1C(=O)c1ccccc1`: 0.908; for `C#CCN(C(/C=C/c1ccccc1)CO)C(C(=O)O)c1ccccc1` (configuration not stated): -0.707.
